# Measured values from PubChem BioAssay (Tox21).
# Where “and” joins values, the source holds several entries; their conditions need not be identical. Identical values can stand only once. A structure can be active in one record and inactive in another. Calls of active or inactive are those of the source. Where a call stands in place of a potency, no number is given. Unless noted, the call rests on the fitted dose curve; in most records, active means well fitted curve in the direction sought with a large enough effect in the repeat runs; inconclusive means weak or mixed curves; inactive means no such curve, though single readings can be large; an effect the other way counts as inactive or inconclusive.
# How the values were obtained:
# [1] = target: Estrogen receptor (Homo sapiens) (UniProt P03372); assay: qHTS assay to identify small molecule antagonists of the estrogen receptor alpha (ER-alpha) signaling pathway (AID 743069; active means well fitted curve in the direction sought with a large enough effect in the signal ratio in the repeat runs, not every such curve was filed as active; inconclusive means weak or mixed curves, or effect the other way; inactive means no such curve, though single readings can be large or run the other way; the % refers to the signal ratio; further: potency means the concentration at half of the fitted maximal effect)
# Chain of Estrogen receptor (Homo sapiens) (P03372 whole entry, looked up): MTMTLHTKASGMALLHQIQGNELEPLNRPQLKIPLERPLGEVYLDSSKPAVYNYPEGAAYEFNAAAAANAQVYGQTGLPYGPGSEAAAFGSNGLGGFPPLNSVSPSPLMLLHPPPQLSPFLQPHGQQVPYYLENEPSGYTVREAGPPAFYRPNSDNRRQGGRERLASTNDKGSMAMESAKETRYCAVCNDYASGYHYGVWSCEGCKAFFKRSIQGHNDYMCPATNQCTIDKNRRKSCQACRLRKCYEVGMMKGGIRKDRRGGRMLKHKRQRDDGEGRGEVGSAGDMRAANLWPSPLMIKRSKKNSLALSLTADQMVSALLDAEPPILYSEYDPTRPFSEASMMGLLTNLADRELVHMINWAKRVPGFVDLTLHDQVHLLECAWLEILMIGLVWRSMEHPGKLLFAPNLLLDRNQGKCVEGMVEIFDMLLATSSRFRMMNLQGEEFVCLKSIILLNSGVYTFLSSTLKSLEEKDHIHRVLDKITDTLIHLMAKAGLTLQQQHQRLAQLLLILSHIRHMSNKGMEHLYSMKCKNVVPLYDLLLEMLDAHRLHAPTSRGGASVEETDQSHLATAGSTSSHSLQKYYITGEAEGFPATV
# Summary of the method: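 Estradiol-stimulated ER-alpha-UAS-bla HEK293 cells, 18 hr compound exposure at 37C. LiveBLAzer B/G substrate, 2 hr RT, fluorescence read.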
# [2] = target: Estrogen receptor (Homo sapiens) (UniProt P03372); assay: qHTS assay to identify small molecule agonists of the estrogen receptor alpha (ER-alpha) signaling pathway using the BG1 cell line (AID 743079); further: nearly all actives have a fitted effect of over 20% in size; further: potency means the concentration at half of the fitted maximal effect
# [3] = target: Vitamin D3 receptor (Homo sapiens) (UniProt P11473); assay: qHTS assay to identify small molecule agonists of the vitamin D receptor (VDR) signaling pathway (AID 743222; calls by dose curve)
# Chain of Vitamin D3 receptor (Homo sapiens) (P11473 whole entry, looked up): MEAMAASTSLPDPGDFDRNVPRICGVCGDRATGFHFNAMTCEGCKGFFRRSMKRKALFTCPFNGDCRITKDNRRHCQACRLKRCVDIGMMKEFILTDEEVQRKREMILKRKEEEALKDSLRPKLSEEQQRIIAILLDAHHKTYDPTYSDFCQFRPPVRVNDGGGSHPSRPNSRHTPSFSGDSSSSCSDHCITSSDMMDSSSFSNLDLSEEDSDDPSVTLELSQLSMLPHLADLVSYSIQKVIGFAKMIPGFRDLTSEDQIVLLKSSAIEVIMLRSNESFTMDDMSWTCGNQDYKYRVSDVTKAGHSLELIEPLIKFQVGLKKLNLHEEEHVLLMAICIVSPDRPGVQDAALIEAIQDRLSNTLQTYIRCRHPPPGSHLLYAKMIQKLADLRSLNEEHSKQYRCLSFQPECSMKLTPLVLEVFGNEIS
# Summary of the method: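 VDR-bla cells were plated 4 h at 37C/5% CO2, then exposed to compounds in DMSO for 16 h. After LiveBLAzer B/G FRET substrate addition and 2 h at room temperature, beta-lactamase reporter fluorescence was read.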
# [4] = qHTS assay to identify small molecule agonists of the AP-1 signaling pathway (AID 1159526; calls by dose curve)
# [5] = target: Nuclear receptor subfamily 1 group I member 2 (Rattus norvegicus) (UniProt Q9R1A7); assay: Rat pregnane X receptor (rPXR) activation by small molecules, qHTS assay (AID 1346983); conditions: rPXR luciferase reporter cells, One-Glo luminescence, 24 h; max activation: stronger effect = higher value; further: nearly all actives have a fitted effect of over 20% in size
# Chain of Nuclear receptor subfamily 1 group I member 2 (Rattus norvegicus) (Q9R1A7 whole entry, looked up): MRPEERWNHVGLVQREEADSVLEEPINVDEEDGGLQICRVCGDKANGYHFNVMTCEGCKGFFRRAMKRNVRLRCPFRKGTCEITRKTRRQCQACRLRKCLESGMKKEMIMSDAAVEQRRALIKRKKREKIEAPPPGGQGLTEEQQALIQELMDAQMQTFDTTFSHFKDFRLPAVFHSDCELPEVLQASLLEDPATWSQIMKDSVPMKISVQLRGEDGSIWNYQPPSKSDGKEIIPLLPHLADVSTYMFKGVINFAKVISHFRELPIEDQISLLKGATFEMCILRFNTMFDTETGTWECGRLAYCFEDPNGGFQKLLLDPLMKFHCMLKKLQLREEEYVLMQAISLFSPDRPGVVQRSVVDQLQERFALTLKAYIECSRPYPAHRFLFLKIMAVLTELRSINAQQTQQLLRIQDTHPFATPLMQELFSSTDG
# Summary of the method: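 Cell-based rPXR luciferase reporter assay, 2,000 cells per well, rested 5hr at 37 C before compound addition in DMSO, then 24 hr at 37 C. One-Glo reagent was added and luminescence read after 30 min at room temperature.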
# [6] = target: Nuclear receptor subfamily 1 group I member 2 (Homo sapiens) (UniProt O75469); assay: CYP3A4 induction through human pregnane X receptor (PXR) by small molecules, qHTS assay (AID 1346984); further: nearly all actives have a fitted effect of over 40% in size
# Summary of the method: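 DPX-2 cells (HepG2 co-transfected with PXR and CYP3A4 promoter-luciferase) treated with compounds 24 h at 37C; luciferin-IPA CYP3A4 substrate 3uM final added for 3 h, then One-Glo; luminescence read. qHTS format.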
# [7] = target: Peroxisome proliferator-activated receptor gamma (Homo sapiens) (UniProt P37231); assay: qHTS assay to identify small molecule antagonists of the peroxisome proliferator-activated receptor gamma (PPARg) signaling pathway (AID 743191; calls by dose curve; further: nearly all actives have a fitted effect of over 30% in size; further: potency means the concentration at half of the fitted maximal effect)
# Chain of Peroxisome proliferator-activated receptor gamma (Homo sapiens) (P37231 whole entry, looked up): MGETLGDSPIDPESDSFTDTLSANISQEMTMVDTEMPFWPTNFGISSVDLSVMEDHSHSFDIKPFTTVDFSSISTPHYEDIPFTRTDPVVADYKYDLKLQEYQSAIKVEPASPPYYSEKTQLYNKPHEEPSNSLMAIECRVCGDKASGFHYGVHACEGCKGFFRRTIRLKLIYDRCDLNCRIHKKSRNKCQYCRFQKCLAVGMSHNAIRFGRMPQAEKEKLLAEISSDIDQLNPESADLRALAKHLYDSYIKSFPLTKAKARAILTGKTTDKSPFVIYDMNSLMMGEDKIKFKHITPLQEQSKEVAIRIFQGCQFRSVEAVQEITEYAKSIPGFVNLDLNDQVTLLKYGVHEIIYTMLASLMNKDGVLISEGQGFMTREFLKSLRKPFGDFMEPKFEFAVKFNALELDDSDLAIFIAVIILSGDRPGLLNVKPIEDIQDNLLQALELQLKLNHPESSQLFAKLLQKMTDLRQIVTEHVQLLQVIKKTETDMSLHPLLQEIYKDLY
# Summary of the method: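 GeneBLAzer PPARg UAS-bla HEK293H cells carrying a UAS-driven beta-lactamase reporter were plated at 3000 cells/well, preincubated 5 h at 37C, then given compound for 17 h at 37C; LiveBLAzer B/G FRET substrate was read after 1 h at room temperature.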
# [8] = target: Androgen receptor (Homo sapiens) (UniProt P10275); assay: qHTS assay to identify small molecule agonists of the androgen receptor (AR) signaling pathway using the MDA cell line (AID 743040; further: nearly all actives have a fitted effect of over 20% in size)
# Chain of Androgen receptor (Homo sapiens) (P10275 whole entry, looked up): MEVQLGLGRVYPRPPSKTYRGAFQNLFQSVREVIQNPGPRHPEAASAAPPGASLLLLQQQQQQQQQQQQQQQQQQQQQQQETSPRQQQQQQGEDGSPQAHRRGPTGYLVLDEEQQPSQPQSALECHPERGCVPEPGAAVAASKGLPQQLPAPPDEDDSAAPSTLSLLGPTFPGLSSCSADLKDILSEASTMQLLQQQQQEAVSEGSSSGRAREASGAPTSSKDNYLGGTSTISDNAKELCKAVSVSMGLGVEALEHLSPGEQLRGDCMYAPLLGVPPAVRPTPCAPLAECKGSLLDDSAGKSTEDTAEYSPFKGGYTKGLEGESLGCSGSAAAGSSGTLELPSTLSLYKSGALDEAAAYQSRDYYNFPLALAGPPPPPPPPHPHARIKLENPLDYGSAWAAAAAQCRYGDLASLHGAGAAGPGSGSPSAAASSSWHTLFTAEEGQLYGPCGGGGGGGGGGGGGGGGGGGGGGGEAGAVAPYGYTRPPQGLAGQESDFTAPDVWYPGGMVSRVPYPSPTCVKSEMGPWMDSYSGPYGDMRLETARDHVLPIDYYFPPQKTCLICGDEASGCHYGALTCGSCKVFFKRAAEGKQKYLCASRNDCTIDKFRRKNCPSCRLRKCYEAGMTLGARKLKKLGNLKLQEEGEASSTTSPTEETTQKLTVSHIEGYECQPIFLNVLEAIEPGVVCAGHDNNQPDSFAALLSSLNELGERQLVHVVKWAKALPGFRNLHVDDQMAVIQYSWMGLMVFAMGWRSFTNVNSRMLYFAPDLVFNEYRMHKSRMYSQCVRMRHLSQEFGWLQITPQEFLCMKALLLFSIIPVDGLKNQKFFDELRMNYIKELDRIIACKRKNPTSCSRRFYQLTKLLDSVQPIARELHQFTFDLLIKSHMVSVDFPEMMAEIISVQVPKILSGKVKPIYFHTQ
# Summary of the method: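 Luminescence from ONE-Glo, read after 30 min at room temperature, reflects MMTV-driven luciferase in MDA-kb2 cells (AR- and GR-responsive). Treatment lasted 16 h at 37C, 0% CO2.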
# [9] = target: Androgen receptor (Homo sapiens) (UniProt P10275); assay: qHTS assay to identify small molecule antagonists of the androgen receptor (AR) signaling pathway using the MDA cell line (AID 743042; further: potency means the concentration at half of the fitted maximal effect; nearly all actives have a fitted effect of over 55% in size)
# Summary of the method: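 MDA-kb2 cells (human breast carcinoma, stably carrying an MMTV-luciferase reporter responsive to AR and GR) were plated at 3,000 cells/well and preincubated 5 hr at 37C, then given compound plus R1881 agonist for 16 h. ONE-Glo luminescence was read.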
# [10] = qHTS assay for small molecule activators of the heat shock response signaling pathway - cell viability counter screen (AID 743209); further: nearly all actives have a fitted effect of over 50% in size; further: potency means the concentration at half of the fitted maximal effect
# Summary of the method: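 CellSensor HSE-bla HeLa cells, plated overnight at 37 C/5% CO2, were exposed to compounds in DMSO for 5 h at 37 C. Viability was then read in the same wells by CellTiter-Glo luminescence after 30 min at room temperature.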
# [11] = target: Peroxisome proliferator-activated receptor gamma (Homo sapiens) (UniProt P37231); assay: qHTS assay to identify small molecule agonists of the peroxisome proliferator-activated receptor gamma (PPARg) signaling pathway (AID 743094; active means well fitted activation curve with a large enough effect in the signal ratio in the repeat runs, not every such curve was filed as active; inconclusive means weak or mixed curves, or effect the other way; inactive means no such curve, though single readings can be large or run the other way; the % refers to the signal ratio)
# Summary of the method: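 GeneBLAzer PPARg UAS-bla HEK293H cells carrying a stably integrated beta-lactamase reporter were pre-incubated 5 h at 37C, then exposed to compounds in DMSO for 17 h at 37C; LiveBLAzer B/G FRET substrate was added for 1 h at room temperature and fluorescence read.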
# [12] = qHTS assay to identify small molecule antagonists of the peroxisome proliferator-activated receptor gamma (PPARg) signaling pathway - cell viability counter screen (AID 743194); conditions: Potency: co-treated with 50 nM rosiglitazone unless noted; further: nearly all actives have a fitted effect of over 55% in size; further: potency means the concentration at half of the fitted maximal effect
# Summary of the method: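 PPARg-UAS-bla HEK293H cells were plated, rested 5 h at 37 C, then treated with compounds plus rosiglitazone (50 nM final) for 17 h at 37 C; viability was then read by CellTiter-Glo luminescence after 30 min at room temperature.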
# [13] = target: Vitamin D3 receptor (Homo sapiens) (UniProt P11473); assay: qHTS assay to identify small molecule antagonists of the vitamin D receptor (VDR) signaling pathway (AID 743223; active means well fitted inhibition curve with a large enough effect in the signal ratio in the repeat runs, not every such curve was filed as active; inconclusive means weak or mixed curves, or effect the other way; inactive means no such curve, though single readings can be large or run the other way; the % refers to the signal ratio)
# Summary of the method: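 Agonist 1alpha,25-dihydroxyvitamin D3 (3 nM in well) was added with each compound to VDR-bla cells preincubated 4 h. Cells stood 16 h at 37C, then FRET substrate 2 h at room temperature; fluorescence intensity recorded.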
# [14] = target: Androgen receptor (Homo sapiens) (UniProt P10275); assay: qHTS assay to identify small molecule antagonists of the androgen receptor (AR) signaling pathway (AID 743035; active means well fitted inhibition curve with a large enough effect in the signal ratio in the repeat runs, not every such curve was filed as active; inconclusive means weak or mixed curves, or effect the other way; inactive means no such curve, though single readings can be large or run the other way; the % refers to the signal ratio; further: potency means the concentration at half of the fitted maximal effect)
# Summary of the method: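 HEK293 cells stably carrying a UAS-driven beta-lactamase reporter (AR-UAS-bla GripTite) were plated for 4 h at 37C, then given compound and the agonist R1881 and incubated 16 h. Reporter activity was read by LiveBLAzer B/G FRET fluorescence after 2 h at room temperature.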
# [15] = qHTS assay to identify small molecule antagonists of the glucocorticoid receptor (GR) signaling pathway - cell viability counter screen (AID 720693); further: nearly all actives have a fitted effect of over 55% in size; further: potency means the concentration at half of the fitted maximal effect
# [16] = qHTS assay for small molecule agonists of the antioxidant response element (ARE) signaling pathway (AID 743202; active means well fitted activation curve with a large enough effect in the signal ratio in the repeat runs, not every such curve was filed as active; inconclusive means weak or mixed curves, or effect the other way; inactive means no such curve, though single readings can be large or run the other way; the % refers to the signal ratio; further: potency means the concentration at half of the fitted maximal effect)
# Summary of the method: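 Compounds delivered in DMSO to ARE-bla HepG2 cells (2,000 cells/well, pre-incubated 5 h) and left 16 h at 37 C. LiveBLAzer B/G FRET substrate then added for 2 h at RT before fluorescence reading.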
# [17] = target: Bile acid receptor (Homo sapiens) (UniProt Q96RI1); assay: qHTS assay to identify small molecule agonists of the farnesoid-X-receptor (FXR) signaling pathway (AID 743220; active means well fitted activation curve with a large enough effect in the signal ratio in the repeat runs, not every such curve was filed as active; inconclusive means weak or mixed curves, or effect the other way; the % refers to the signal ratio)
# Chain of Bile acid receptor (Homo sapiens) (Q96RI1 whole entry, looked up): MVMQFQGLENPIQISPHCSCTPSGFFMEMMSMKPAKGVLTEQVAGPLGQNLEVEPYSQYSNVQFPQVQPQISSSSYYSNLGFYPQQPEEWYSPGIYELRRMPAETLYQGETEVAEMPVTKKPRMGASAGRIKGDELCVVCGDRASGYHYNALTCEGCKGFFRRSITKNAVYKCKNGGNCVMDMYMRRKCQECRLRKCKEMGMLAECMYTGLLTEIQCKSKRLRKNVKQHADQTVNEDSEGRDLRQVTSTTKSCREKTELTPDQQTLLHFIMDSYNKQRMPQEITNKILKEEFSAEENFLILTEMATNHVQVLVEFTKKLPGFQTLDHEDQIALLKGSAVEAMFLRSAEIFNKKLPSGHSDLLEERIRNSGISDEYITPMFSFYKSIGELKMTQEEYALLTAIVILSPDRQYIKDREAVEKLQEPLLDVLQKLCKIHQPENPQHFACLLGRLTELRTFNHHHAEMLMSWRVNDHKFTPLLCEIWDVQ
# Summary of the method: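 Beta-lactamase reporter under UAS control in GeneBLAzer FXR HEK 293T cells (5000/well) measured with LiveBLAzer FRET substrate after 2 h at room temperature. Compound exposure lasted 16 h at 37C.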
# [18] = target: Androgen receptor (Homo sapiens) (UniProt P10275); assay: qHTS assay to identify small molecule agonists of the androgen receptor (AR) signaling pathway (AID 743036; active means well fitted activation curve with a large enough effect in the signal ratio in the repeat runs, with a control signal flat, not every such curve was filed as active; inconclusive means weak or mixed curves, or effect the other way; inactive means no such curve, though single readings can be large or run the other way; the % refers to the signal ratio)
# Summary of the method: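 Beta-lactamase under UAS control, stably integrated in HEK293 GripTite cells, reports receptor activation. After 16 h compound treatment, cells received FRET substrate for 2 h at room temperature before fluorescence reading.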
smiles,measurement,setting,value
O=C1C(I)=CC(=C(c2cc(I)c(O)c(I)c2)c2ccccc2C(=O)O)C=C1I,Potency,[1],7.56 µM [inconclusive] (active)
same,Potency,[2],inactive
same,outcome,[3],inactive
same,outcome,[4],inactive
same,max activation,[5],-1.41% (inactive)
same,Potency,[6],inactive
O=C(Nc1ccccc1-c1ccc(Cl)cc1)c1cccnc1Cl,Potency,[1],inactive
same,Potency,[2],inactive
same,Potency,[7],51.9 µM (active)
CO/C=C(/C(=O)OC)c1ccccc1Oc1cc(Oc2ccccc2C#N)ncn1,Potency,[8],inactive
same,Potency,[9],6.83 µM (active)
same,Potency,[10],inactive
ClC1=C(Cl)[C@]2(Cl)[C@@H]3[C@@H](Cl)[C@H]4O[C@H]4[C@@H]3C1(Cl)C2(Cl)Cl,Potency,[1],inactive
same,Potency,[11],inactive
same,Potency,[12],43.6 µM (active)
same,outcome,[3],inactive
same,outcome,[13],inactive
C[C@]12CC[C@@H](O)C[C@@H]1CC[C@@H]1[C@@H]2CC[C@]2(C)C(=O)CC[C@@H]12,outcome,[4],inactive
Nc1ccc([N+](=O)[O-])cc1,Potency,[14],43.6 µM (active)
same,Potency,[8],inactive
same,outcome,[3],inactive
O=[N+]([O-])c1c(Cl)c(Cl)cc(Cl)c1Cl,Potency,[11],inactive
COc1ccc(C(c2ccc(OC)cc2)C(Cl)(Cl)Cl)cc1,Potency,[1],43.4 µM [inconclusive] (active)
same,Potency,[2],4.97 µM (active)
CCN(CC)C(=O)Cl,outcome,[4],inactive
Cc1cc(C(C)(C)c2ccc(O)c(C)c2)ccc1O,Potency,[15],inactive
same,Potency,[8],inactive
same,Potency,[12],37 µM (active)
same,Potency,[16],9.23 µM (active)
same,outcome,[17],inactive
same,outcome,[3],inactive
same,outcome,[13],inactive
Cc1ccc(N(SC(F)(Cl)Cl)S(=O)(=O)N(C)C)cc1,Potency,[15],inactive
same,Potency,[8],inactive
same,Potency,[9],8.63 µM (active)
same,Potency,[12],7.76 µM (active)
CC1COC(Cn2cncn2)(c2ccc(Oc3ccc(Cl)cc3)cc2Cl)O1 (stereo unspecified),Potency,[12],49 µM (active)
same,Potency,[16],1.93 µM (active)
same,Potency,[10],inactive
same,outcome,[17],inactive
same,outcome,[4],inactive
COc1cc(OC)c(OC)cc1C=O,Potency,[8],inactive
same,Potency,[2],inactive
Cc1nnc2n1-c1sc(CCc3ccc(CC(C)C)cc3)cc1C(c1ccccc1Cl)=NC2C (stereo unspecified),Potency,[15],23.9 µM (active)
same,Potency,[12],29.8 µM [setting not given] (active)
same,Potency,[10],29.8 µM (active)
CCOC(=O)C(O)(c1ccc(Cl)cc1)c1ccc(Cl)cc1,Potency,[15],17.6 µM (active)
same,Potency,[14],19.5 µM (active)
same,Potency,[18],inactive
same,Potency,[8],inactive
same,Potency,[9],19.5 µM (active) and 68.6 µM (active)
same,Potency,[1],55.5 µM [cytotoxic] (active) and 54.9 µM [inhibitor] (active)
same,Potency,[11],inactive
same,Potency,[10],7.84 µM (active) and inactive
same,outcome,[3],inactive
CNC(=O)Oc1cc(C)c(SC)c(C)c1,outcome,[4],inactive
CN1CSC(=S)N(C)C1,Potency,[15],inactive
same,Potency,[2],inactive
same,Potency,[7],inactive
same,Potency,[12],inactive
same,Potency,[10],inactive and 1.09 µM (active)
same,outcome,[17],inactive
same,outcome,[13],inactive
CCCCC(CC)COC(=O)c1ccc(C(=O)OCC(CC)CCCC)cc1 (stereo unspecified),outcome,[17],inactive
CCC(C)=O,outcome,[17],inactive
OCC(c1ccc(Cl)cc1)c1ccc(Cl)cc1,Potency,[10],inactive
same,outcome,[17],inactive
same,outcome,[3],inactive
c1ccc2c(c1)Sc1ccccc1N2CC1CN2CCC1CC2 (stereo unspecified),Potency,[15],inactive
same,Potency,[12],26.6 µM (active)
Clc1ccccc1-c1ccccc1Cl,Potency,[15],inactive
same,Potency,[16],inactive
same,Potency,[10],inactive
same,outcome,[3],inactive
O=C(O)C(c1ccc(Cl)cc1)c1ccc(Cl)cc1,outcome,[13],inactive
CCc1cccc(C)c1N,outcome,[13],inactive
